Some test systems named below: SR leukemia; RPMI-8226 leukemia; OVCAR-8 ovarian; OVCAR-5 ovarian; OVCAR-4 ovarian; SK-OV-3 ovarian; IGROV1 ovarian; OVCAR-3 ovarian; HS 578T breast; NCI/ADR-RES ovarian.
Holding throughout (experiment): NCI-60 one-dose screen, 48 h (100 = growth as untreated, 0 = no growth, -100 = all killed)
Holding throughout (settings): 10 µM unless noted

The panel holds about 83,000 compounds, 20% with a hit somewhere; the sample as a whole holds those more often.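 Percent growth is the endpoint: 0 to 100 indicates growth inhibition (40 means 60% inhibition), 0 means no net growth, and negative values indicate cell death.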 A number with no mark means an inactive call. Calls of active or inactive are those of the source. Rule for the calls: active = growth percent below 10; inactive = the rest.

Consider `COc1cc(-c2cc(=O)oc3cc(O)ccc23)cc(OC)c1OC`, for which the growth in the assay with SR leukemia is 97.6%; in the assay on RPMI-8226 leukemia, 41.8%; with OVCAR-8 ovarian, 84.9%; in the assay with OVCAR-5 ovarian it was 103%; in the assay on OVCAR-4 ovarian it was 73%; in the assay on SK-OV-3 ovarian it was 135%. Further, the growth is 94% in the assay on IGROV1 ovarian, 88.4% in the assay with OVCAR-3 ovarian, 88.5% with HS 578T breast and 88.3% in the assay on NCI/ADR-RES ovarian.
`CN(C)c1ccc(-c2c(C#N)c(N)n3nc(N)c(C#N)c3c2C#N)cc1`: the growth with SR leukemia is 62.1%; with RPMI-8226 leukemia, 32.2%; in the assay on OVCAR-8 ovarian, 83.7%; in the assay on OVCAR-5 ovarian, 63.7%; with OVCAR-4 ovarian it was 101%; with SK-OV-3 ovarian, 71.3%. The growth was 55.7% in the assay with IGROV1 ovarian, 85.3% in the assay with OVCAR-3 ovarian, 93.2% in the assay on HS 578T breast and 90.4% in the assay on NCI/ADR-RES ovarian.
Take `CC(=O)c1cccc(NS(=O)(=O)c2cccc(C(=O)Nc3ccc(Br)cc3)c2)c1`: the growth is 60.6% [25 µM] in the assay with SR leukemia; 30.4% [25 µM] in the assay with RPMI-8226 leukemia; 57.1% [25 µM] in the assay with OVCAR-8 ovarian; 77.9% [25 µM] in the assay on OVCAR-5 ovarian; 47.6% [25 µM] in the assay with OVCAR-4 ovarian; 58.1% [25 µM] in the assay on SK-OV-3 ovarian. Also, the growth with IGROV1 ovarian was 62.4% [25 µM]; with OVCAR-3 ovarian, 66.1% [25 µM]; in the assay with HS 578T breast, 80.6% [25 µM]; in the assay with NCI/ADR-RES ovarian, 34.7% [25 µM].
On to `C=C1C(=O)O[C@H]2[C@H]1CC/C(COC(=O)CCCCCC(=O)OC/C1=C/CC[C@@]3(C)O[C@H]3[C@H]3OC(=O)C(=C)[C@@H]3CC1)=C\CC[C@@]1(C)O[C@@H]21`, for which the growth in the assay with SR leukemia was 3.39% (active); in the assay with RPMI-8226 leukemia it was 1.08% (active); in the assay on OVCAR-8 ovarian, 12.2%; in the assay on OVCAR-5 ovarian it was 51.2%; with OVCAR-4 ovarian, 37.2%; with SK-OV-3 ovarian, 94.6%. For the same molecule, the growth with IGROV1 ovarian was 7.45% (active); in the assay on OVCAR-3 ovarian, 1.8% (active); in the assay with HS 578T breast, 18.7%; in the assay on NCI/ADR-RES ovarian it was 46.9%.
Take `CC(=O)Nc1ccc(C(=O)Nc2cc(-c3ccccc3)ccc2N)cc1`: the growth is 39.4% in the assay with SR leukemia; 83.6% in the assay with RPMI-8226 leukemia; 54.9% in the assay with OVCAR-8 ovarian; 60.5% in the assay on OVCAR-5 ovarian; 76.7% in the assay on OVCAR-4 ovarian; 67.9% in the assay with SK-OV-3 ovarian. The growth in the assay on IGROV1 ovarian was 94%; in the assay on OVCAR-3 ovarian it was 75.2%; with HS 578T breast it was 92%; with NCI/ADR-RES ovarian, 42.9%.
As to `Cc1ccc(-c2c(Br)c(OC(=O)CO[C@@H]3C[C@H](C)CC[C@H]3C(C)C)c(-c3ccc(C)cc3C)c(Br)c2OC(=O)CO[C@H]2C[C@@H](C)CC[C@@H]2C(C)C)c(C)c1`, the growth with SR leukemia was 104%; in the assay on RPMI-8226 leukemia it was 94.3%; in the assay with OVCAR-8 ovarian, 89.6%; in the assay on OVCAR-5 ovarian, 102%; in the assay with OVCAR-4 ovarian it was 106%; with SK-OV-3 ovarian it was 94.9%. Also, the growth with IGROV1 ovarian was 108%; in the assay with OVCAR-3 ovarian, 110%; in the assay on HS 578T breast, 98.9%; with NCI/ADR-RES ovarian, 101%.
In the case of `COc1ccc(C(O)c2cc3c(N)c(C(=O)Nc4cccc(Br)c4C)sc3nc2C)cc1` (stereo not given), the growth in the assay with SR leukemia is 1.86% (active); in the assay with RPMI-8226 leukemia, 7.3% (active); with OVCAR-8 ovarian, 17.4%; in the assay with OVCAR-5 ovarian it was 39.6%; with OVCAR-4 ovarian it was 47.4%; in the assay with SK-OV-3 ovarian, 30.8%. Further, the growth is 24.8% with IGROV1 ovarian, -14.4% (active) with OVCAR-3 ovarian, 21.8% in the assay with HS 578T breast and 14.1% with NCI/ADR-RES ovarian.
On to `O=C(Nc1cccc(C2=NCCN2)c1)c1ccc(OCCCOc2ccc(C(=O)Nc3cccc(C4=NCCN4)c3)cc2)cc1`, for which the growth in the assay with SR leukemia was 11.9%; in the assay on RPMI-8226 leukemia, -3.7% (active); in the assay with OVCAR-8 ovarian, 55%; in the assay on OVCAR-5 ovarian, 24.8%; in the assay with OVCAR-4 ovarian, 13.2%; with SK-OV-3 ovarian, 31.6%. In addition, the growth with IGROV1 ovarian was -40.2% (active); with OVCAR-3 ovarian it was 5.65% (active); in the assay with HS 578T breast, 35.6%; in the assay on NCI/ADR-RES ovarian, 104%.
Regarding `CN1CCN(CC#CCNC(=O)[C@]23CCC(C)(C)C[C@H]2C2=CC[C@@H]4[C@@]5(C)Cc6c([nH]c7ccccc67)C(C)(C)[C@@H]5CC[C@@]4(C)[C@]2(C)CC3)CC1`, the growth in the assay on SR leukemia was -2.18% (active); in the assay on RPMI-8226 leukemia, 53.2%; in the assay with OVCAR-8 ovarian, 77%; in the assay on OVCAR-5 ovarian, 98.9%; in the assay with OVCAR-4 ovarian it was 77.8%; in the assay on SK-OV-3 ovarian, 87.1%. In addition, the growth with IGROV1 ovarian is 81.3%; in the assay on OVCAR-3 ovarian it was 72.2%; in the assay with HS 578T breast it was 77.9%; in the assay with NCI/ADR-RES ovarian, 76.9%.
Regarding `c1ccc(C2CC(c3cccc(Nc4ccncc4)c3)=NN2c2ccccc2)cc1` (stereo not given), the growth in the assay with SR leukemia is 5.55% (active); in the assay with RPMI-8226 leukemia, 16.2%; in the assay with OVCAR-8 ovarian, 68.5%; in the assay with OVCAR-5 ovarian it was 81.6%; in the assay with OVCAR-4 ovarian it was 67.5%; in the assay with SK-OV-3 ovarian it was 84.1%. Also, the growth in the assay on IGROV1 ovarian is 62.6%; with OVCAR-3 ovarian, 78.3%; with HS 578T breast, 82.5%; with NCI/ADR-RES ovarian, 74.2%.
Consider `O=C(CSc1nc2sc3c(c2c(=O)n1Cc1ccccc1)CCCC3)N1CCN(c2ccccc2)CC1`, for which the growth in the assay with SR leukemia is 101%; in the assay with RPMI-8226 leukemia, 94.1%; in the assay on OVCAR-8 ovarian, 97.9%; in the assay on OVCAR-5 ovarian, 102%; in the assay with OVCAR-4 ovarian, 96.1%; in the assay with SK-OV-3 ovarian, 92.1%. In addition, the growth in the assay on IGROV1 ovarian is 103%; in the assay with OVCAR-3 ovarian it was 106%; with HS 578T breast, 101%; with NCI/ADR-RES ovarian, 94.8%.
In the case of `C#CC(=O)Nc1cccc2c1cc(C)n2-c1nc2c(c(NCc3ccccc3)n1)CCCC2`, the growth with SR leukemia was -32.2% (active); in the assay with RPMI-8226 leukemia, -22.3% (active); in the assay on OVCAR-8 ovarian, -14% (active); in the assay with OVCAR-5 ovarian, -16% (active); with OVCAR-4 ovarian, -35.7% (active); with SK-OV-3 ovarian it was -94.4% (active). Also, the growth was -28.1% (active) with IGROV1 ovarian, -9.24% (active) in the assay on OVCAR-3 ovarian, -7.53% (active) in the assay with HS 578T breast and 6.91% (active) with NCI/ADR-RES ovarian.
For `O=C(N/N=C/c1ccc(F)cc1)c1ccccc1Nc1cccc(C(F)(F)F)c1`, the growth was 24% with SR leukemia; 93.1% in the assay with RPMI-8226 leukemia; 89.5% in the assay on OVCAR-8 ovarian; 104% in the assay on OVCAR-5 ovarian; 84.4% with OVCAR-4 ovarian; 94.6% in the assay with SK-OV-3 ovarian. Further, the growth with IGROV1 ovarian is 103%; with OVCAR-3 ovarian, 81.3%; in the assay with HS 578T breast, 112%; in the assay with NCI/ADR-RES ovarian, 107%.

The record behind these values is PubChem BioAssay (NCI).
